Compound activity from PubChem BioAssay.
This is a sample that favours compounds with a hit; in the whole collection about 3% have one here.
PMP22 txn = modulates PMP22 transcription in S16 Schwann cells; S16 Pmp22-F2sN Schwann cells, FLuc/NLuc coincidence luminescence, 24 h; 43,000 tested, 2% active; Potency, µM (doses to about 57.5 µM), for inactives: at the top dose activity change, negative = inhibition, actives largely listed as inhibitors; active means clear falling dose curves in both reporters; inconclusive means both reporters move, but less clearly or upward; inactive means either reporter flat; the % is the NLuc reporter signal; further: potency means the concentration at half of the fitted maximal effect; on the % scale 0 is the no-effect control and ±100 the full control effect
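qHTS, 1536-well. Cells seeded, compounds added by pin tool, 24 h 37C. Nano-Glo reagent 1 (lysis/FLuc), 10 min RT, read; Stop&Glo, 10 min RT, read NLuc.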
p53null 39C tox = selectivity test: cytotoxicity in p53 null cells, nonpermissive temperature; 55,000 tested, 0.97% active; H1299 p53-null (neo) cells, 39C, ATPlite viability, 24 h; Potency, µM (highest dose often 46.1 µM), for the others: top-dose activity, negative = cell killing, actives largely listed as cytotoxic; AID 904;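 further: potency means the concentration at half of the fitted maximal effect; 0% = DMSO only and -100% = full killing by 100 µM tamoxifen; nearly all actives have a fitted effect of over 50% in size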
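Following overnight plating at 37C (600 cells/well), H1299-neo or H1299-p53A138V cells are dosed up to 46 uM. Incubation lasts 24 hr at 39C before ATP detection.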
GALC G270D up = enhancers of human galactocerebrosidase G270D mutant activity in cells | P54803 | 145M-Twi-hGALC-G270D cells (Twitcher mouse brain line with human GALC G270D), HMU-beta-Gal fluorescence, 48 h | Potency, µM (doses to about 57.5 µM), actives largely listed as activators | 45,000 tested, 0.1% active | AID 1159614; further: potency means the concentration at half of the fitted maximal effect; 0% is about no effect; nearly all actives have a fitted effect of over 65% in size
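Fluorogenic HMU-b-Gal hydrolysis (0.1 mM final, pH 5.2 citrate-phosphate with 1 mg/mL sodium taurocholate; carbonate stop buffer) measures mutant GALC activity after compound treatment of live 145M-Twi Twitcher brain cells stably carrying human GALC-G270D, with wild-type GALC line alongside; activation sought.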
p53null 32C tox = kills p53 null cells at the permissive temperature; Potency, µM (doses to about 46.1 µM), for the others: at the top dose activity change, negative = cytotoxicity, actives largely listed as cytotoxic; H1299-neo p53 null cells, ATP luminescence, 24 h, 32C; AID 903; 55,000 tested, 0.62% active;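 further: potency means the concentration at half of the fitted maximal effect; 0% = DMSO only and -100% = full killing by 100 µM tamoxifen; nearly all actives have a fitted effect of over 55% in size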
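H1299-neo, 600 cells/well; overnight 37C; cpd up to 46 uM, 24 h at 32C; ATPlite luminescence after 20 min RT; normalized to DMSO (0%) and tamoxifen 100 uM (100% kill); Hill-fit AC50.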
mTORC1 inh = mTORC1 pathway inhibition measured by phospho-rpS6; AID 493208; 44,000 tested, 0.78% active; Tsc2-/- p53-/- MEF, phospho-rpS6 immunofluorescence/PI, 24 h; Potency, µM (top dose mostly 38.3 µM), without a hit: at the highest dose activity change, negative = inhibition, usual class: inhibitors;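 further: potency means the concentration at half of the fitted maximal effect; plate controls were DMSO for no effect and rapamycin for full effect; nearly all actives have a fitted effect of over 50% in size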
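Compounds act on Tsc2-/-, p53-/- fibroblasts carrying an empty vector for 24 h before fixation and dual staining for phospho-S6 and DNA (propidium iodide). Values are percentages of cells above a rapamycin-defined pS6/PI threshold.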
S16 F2sN tox = S16 Schwann cell cytotoxicity | S16 Pmp22-F2sN Schwann cells viability, CellTiter-Glo, 24 h | Potency, µM (series often up to 57.5 µM), without a hit: at the top dose activity change, negative = cytotoxicity, hits mostly cytotoxic | 43,000 tested, 0.48% active | AID 1508642; further: potency means the concentration at half of the fitted maximal effect; on the % scale 0 is the no-effect control and ±100 the full control effect; nearly all actives have a fitted effect of over 65% in size
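Rat S16 Schwann reporter line, 24 h treatment with library compounds delivered at 23 nL per well. Cell viability by CellTiter-Glo luminescence.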
NLuc saturating = NanoLuc enzyme inhibition artifact for PMP22 screen | shares compounds with PMP22 txn | Secreted NLuc enzyme (filtered S16 cell medium), Nano-Glo luminescence | Potency, µM (top dose mostly 57.5 µM), inactives show top-dose activity change, negative = inhibition, actives largely listed as inhibitors | 690 tested, 4% active | AID 1508638; further: potency means the concentration at half of the fitted maximal effect; on the % scale 0 is the no-effect control and ±100 the full control effect
NLuc Km ctr = counter-screen for PMP22 expression modulators: NanoLuc inhibition at Km; Potency, µM (doses to about 57.5 µM), for the others: at the highest dose activity change, negative = inhibition, actives largely listed as inhibitors; secreted NLuc enzyme, coelenterazine luminescence, Km conditions; AID 1508639; shares compounds with PMP22 txn; 690 tested, 5% active; further: potency means the concentration at half of the fitted maximal effect; on the % scale 0 is the no-effect control and ±100 the full control effect
FLuc ctr PMP22 = inhibits firefly luciferase, PMP22 counter-screen; shares compounds with PMP22 txn; purified P. pyralis FLuc, luminescence, 10 min; Potency, µM (highest dose often 57.5 µM), for the others: top-dose activity, negative = inhibition, actives largely listed as inhibitors; 690 tested, under 10 active; further: % of control where 0% means no effect
Target sequence (P08659 whole entry, looked up): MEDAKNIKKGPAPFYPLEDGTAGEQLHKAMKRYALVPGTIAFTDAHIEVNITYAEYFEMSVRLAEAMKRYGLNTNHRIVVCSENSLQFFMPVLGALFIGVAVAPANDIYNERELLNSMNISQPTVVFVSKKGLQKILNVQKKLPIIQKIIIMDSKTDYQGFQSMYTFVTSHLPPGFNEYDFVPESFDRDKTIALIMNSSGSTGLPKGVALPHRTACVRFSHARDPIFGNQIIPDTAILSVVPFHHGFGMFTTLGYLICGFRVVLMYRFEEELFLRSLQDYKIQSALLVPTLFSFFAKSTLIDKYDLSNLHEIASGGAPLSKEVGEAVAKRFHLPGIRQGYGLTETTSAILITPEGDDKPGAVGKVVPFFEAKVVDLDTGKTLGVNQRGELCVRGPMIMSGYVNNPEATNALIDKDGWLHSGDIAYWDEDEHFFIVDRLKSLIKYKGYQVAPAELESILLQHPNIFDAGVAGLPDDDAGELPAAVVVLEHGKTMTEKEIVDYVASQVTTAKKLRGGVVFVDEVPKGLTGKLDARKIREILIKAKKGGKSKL
S16 viab conf = confirmation of cytotoxicity in S16 Pmp22-F2sN Schwann cells (luciferase reporters placed in the Pmp22 gene); shares compounds with PMP22 txn; S16 Schwann cells viability, CellTiter-Glo ATP luminescence, 24 h; Potency, µM (series often up to 57.5 µM), inactives show at the highest dose activity change, negative = viability loss, actives largely listed as cytotoxic; 690 tested, 7% active; AID 1508641; further: potency means the concentration at half of the fitted maximal effect; on the % scale 0 is the no-effect control and ±100 the full control effect
PMP22 txn cnf = PMP22 transcription modulation, confirmatory | AID 1508646 | S16 Schwann cells Pmp22-F2sN, dual luciferase, 24 h | Potency, µM (doses to about 57.5 µM), without a hit: at the highest dose activity change, negative = inhibition, actives largely listed as inhibitors | shares compounds with PMP22 txn | 690 tested, 22% active; active means clear falling dose curves in both reporters; inconclusive means both reporters move, but less clearly or upward; inactive means either reporter flat; the % is the FLuc reporter signal; further: potency means the concentration at half of the fitted maximal effect
PMP22 HiBiT cnf = confirmation of modulators of rat PMP22 protein expression | shares compounds with PMP22 txn | S16 Schwann cells Pmp22-HiBiT, luminescence, 48 h | Potency, µM (series often up to 27.9 µM), for inactives: at the top dose activity change, negative = inhibition, usual class: inhibitors | 95 tested, under 10 active | AID 1508647
Target sequence (P25094 whole entry, looked up): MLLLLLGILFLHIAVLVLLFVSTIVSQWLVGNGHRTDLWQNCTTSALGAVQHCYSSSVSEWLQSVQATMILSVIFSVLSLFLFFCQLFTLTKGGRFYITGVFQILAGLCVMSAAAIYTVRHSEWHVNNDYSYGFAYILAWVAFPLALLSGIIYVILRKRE
Starred values were filed as active, the others as inactive; i = inactive; ? = inconclusive; / = not tested or not shown. Unless noted, the call rests on the fitted dose curve; in most records, active means well fitted curve in the direction sought with a large enough effect; inconclusive means small, poorly fitted or top-dose-only effect, or another doubt; inactive means no such curve, though single readings can be large; an effect the other way counts as inactive or inconclusive.

SMILES | PMP22 txn | p53null 39C tox | GALC G270D up | p53null 32C tox | mTORC1 inh | S16 F2sN tox | NLuc saturating | NLuc Km ctr | FLuc ctr PMP22 | S16 viab conf | PMP22 txn cnf | others
COc1ccc(C)cc1NS(=O)(=O)c1ccc(-c2cnc(C3CC3)o2)cc1 | 5.55µM* | ? | i | 5.5% | -0.2% | ? | -9.3% | ? | -0.9% | -25.7% | ? | PMP22 HiBiT cnf=?
c1ccc(CNc2nc3ccccc3c3nc(-c4ccccc4)nn23)cc1 | -15.7% | 6.4% | i | -1.6% | -12.4% | 20.2% | / | / | / | / | /
CCc1ccc(S(=O)(=O)N(C(=O)c2ccncc2)c2ccc3oc(C)c(C(=O)OC)c3c2)cc1 | ? | 94.6% | i | 67.0% | ? | ? | / | / | / | / | /
CCC(C)NC(=O)c1cn(CC)c2ccc(S(=O)(=O)N3CCc4ccccc4C3)cc2c1=O (stereo not drawn) | 16.8µM* | -14.2% | i | -7.4% | 0.7% | -20.1% | -5.1% | 5.0% | 3.7% | -23.2% | -40.9%
COc1cc2c(=O)c(C(=O)c3ccc(C)c(C)c3)cn(Cc3ccccc3F)c2cc1OC | 16.8µM* | 13.8% | i | -23.3% | -17.4% | -26.3% | 0.385µM* | 0.485µM* | -16.0% | -2.6% | ?
COc1ccc(NC(=O)Cn2c(=O)cc(C)c3c(C)nn(C)c32)cc1 | 15.8µM* | -17.1% | i | 12.5% | -14.2% | 0.8% | -4.3% | -2.8% | 3.0% | -3.5% | -13.6%
CCOc1cc(CNc2ccc(O)cc2)cc(Br)c1OCc1ccccc1 | 8.54µM* | ? | i | 11.9% | -7.8% | ? | ? | ? | -10.8% | 11.4% | 14.5µM* | PMP22 HiBiT cnf=-10.7%
CC(C)(C)OC(=O)N1CCC(c2nnc(SCc3cccc(Cl)c3)o2)CC1 | -33.6% | 1.9% | i | 2.9% | -1.5% | -25.2% | / | / | / | / | /
CCOC(=O)c1c(C)c(-c2ccccc2)n(CC(=O)Nc2cc(C)ccc2OC)c1C | 9.46µM* | -1.3% | i | 1.1% | -0.1% | -2.5% | -4.3% | 3.6% | -3.7% | -8.7% | ?
COCCCNC(=O)c1ccc2c(c1)N=C(C)c1c(C)ccc(C)c1S2 | 0.089µM* | ? | i | 1.0% | -9.9% | 11.3% | -7.2% | ? | -6.6% | 11.2% | 0.306µM* | PMP22 HiBiT cnf=?
Cc1ccc(S(=O)(=O)Cc2nc(-c3ccc(C(=O)NCCCOC(C)C)cc3)oc2C)cc1 | -5.4% | 15.3% | i | -7.1% | -0.3% | 4.8% | / | / | / | / | /
CCOC(=O)N1CCc2c(sc(NCc3ccc(OC)c(OC)c3OC)c2C(=O)Nc2ccc(OC)cc2OC)C1 | -29.4% | 14.5% | i | 7.0% | -7.7% | 0.1% | / | / | / | / | /
CCC1=Nc2cc(C(=O)NCCCOC)ccc2Sc2ccc(Br)cc21 | 1.27µM* | ? | i | 5.8% | ? | 1.2% | -11.2% | -5.5% | 8.0% | ? | ? | PMP22 HiBiT cnf=?
CCOC(=O)c1c(NC(=O)c2ccc(S(=O)(=O)N3CCC(C)CC3)cc2)sc2c1CCN(C)C2 | 17.8µM* | -2.0% | i | -26.4% | 14.7µM* | ? | ? | ? | 6.4% | ? | 18.3µM*
COc1ccccc1Nc1c2c(nc3ccc(NC(=O)/C=C/c4cccc(OC)c4OC)cc13)CCCC2 | 10.6µM* | ? | i | -9.9% | 4.14µM* | 25.1µM* | -5.7% | 3.6% | 2.3% | ? | 7.74µM* | PMP22 HiBiT cnf=38.4%
Clc1ccc2nc(-c3ccc(N4CCOCC4)cc3)c(Nc3ccccc3)n2c1 | ? | 18.8% | i | -2.5% | 1.3% | ? | / | / | / | / | /
O=C1COc2ccc(-c3cc(-c4ccc(F)cc4)c4c(n3)-c3ccccc3OC4)cc2N1 | 16.8µM* | / | i | / | 1.5% | 24.4% | -4.7% | 7.1% | 5.7% | ? | ?
Cc1ccc(Cl)cc1NC(=O)Cn1c(=O)cc(C)c2c(C)nn(C)c21 | 18.9µM* | -4.3% | i | -5.3% | -17.4% | 19.4% | -15.4% | -13.5% | 4.0% | -20.7% | -26.7%
Cc1ccc(NC(=O)CN2C(=O)c3ccccc3Sc3ccc(C(=O)N4CCCC4)cc32)cc1 | -12.9% | -3.7% | i | 17.2% | -1.6% | 17.4% | / | / | / | / | /
COc1cccc(C2=C(C(C)=O)Sc3nncn3N2C(C)=O)c1 | ? | -1.5% | i | -8.5% | -10.0% | ? | / | / | / | / | /
O=C(c1c2c(nc3ccccc13)C(=O)N(C1CCCCC1)C2)N1CCN(c2ccc(F)cc2)CC1 | 10µM* | -20.1% | i | -2.3% | -4.8% | 4.1% | -14.5% | 6.7% | -7.9% | -5.8% | -35.8%
CCOCCc1nnc(NC(=O)C(=O)c2cc(C)n(-c3ccc(C)c(C)c3)c2C)s1 | ? | -13.2% | i | -3.3% | -17.9% | -0.4% | / | / | / | / | /
CCC(=O)N1CCc2cc(S(=O)(=O)CCC(=O)N3CCN(c4ccc(Cl)cc4)CC3)ccc21 | 17µM* | -3.3% | i | 16.6% | -2.2% | -1.5% | ? | -4.4% | -2.6% | 12.1% | ?
